The values that follow come from a collection of fitness landscapes (doi:10.1126/science.1257360).

Whole data set: some 140,000 sequences, median “enrichment ratio after two sorts for PhoP signalling” near 0, cut for the highest 2% near 11. For the sample, the highest values were picked, then their nearest neighbours and some sequences at random. Some results are limits rather than exact numbers.

B1: PhoQ; a variant is named by its letters at X, in order, P23837 (parent)
chain: MKKLLRLFFPLSLRVRFLLATAAVVLVLSLAYGMVALIGYSVSFDKTTFRLLRGESNLFYTLAKWENNKLHVELPENIDKQSPTMTLIYDENGQLLWAQRDVPWLMKMIQPDWLKSNGFHEIEADVNDTSLLLSGDHSIQQQLQEVREDDDDAEMTHSVAVNVYPATSRMPKLTIVVVDTIPVELKSSYMVWSWFIYVLSANLLLVIPLLWVAAWWSLRPIEALAKEVRELEEHNRELLNPATTRELTSLVRNLNRLLKSERERYDKYRTTLTDLTHSLKTPLXXLQXXLRSLRSEKMSVSDAEPVMLEQISRISQQIGYYLHRASMRGGTLLSRELHPVAPLLDNLTSALNKVYQRKGVNISLDISPEISFVGEQNDFVEVMGNVLDNACKYCLEFVEISARQTDEHLYIVVEDDGPGIPLSKREVIFDRGQRVDTLRPGQGVGLAVAREITEQYEGKIVAGESMLGGARMEVIFGRQHSAPKDE

The assay covers variants of B1. In words: enrichment ratio after two sorts for PhoP signalling (ratio (wild type AVST 3.29)); higher = more functional. As to conditions: with PhoP (E. coli).
Turning to NADQ, the enrichment ratio was no more than 0.25.

On to STYQ, for which the enrichment ratio was no more than 0.25. With QPYQ the figure was no more than 0.25; with KSYQ, no more than 0.25. Consider QEYQ, for which the enrichment ratio turned out to be 30.4. In the case of YTYQ it was no more than 0.25. As for NGYQ, the enrichment ratio is no more than 0.25. With FFYQ the figure was no more than 0.25; with TTYQ, 11.4.

QGYQ: the enrichment ratio stood at 13.9. For the variant TGYQ, the enrichment ratio was 15.9. For the variant RGYQ, the enrichment ratio is no more than 0.25.

With QTYQ, the enrichment ratio was determined as 4.58. With DEAF the figure was no more than 0.25; with WEER, no more than 0.25. Consider ADHC, for which the enrichment ratio is no more than 0.25.

Take NYMN: the enrichment ratio was no more than 0.25.

On to WKDT, for which the enrichment ratio is no more than 0.25. With EGGF the figure was no more than 0.25; with WIPQ, no more than 0.25. With IQYQ the figure was no more than 0.25; with TQYQ, 27.1; with TQYD, 3.43. In the case of TGDI, the enrichment ratio was no more than 0.25. Regarding WKRD, the enrichment ratio was no more than 0.25. For KGIQ, the enrichment ratio is no more than 0.25. With FVAA the figure was no more than 0.25; with SPAN, no more than 0.25; with PVAA, no more than 0.25.

Regarding TVAA, the enrichment ratio is 20.7.

In the case of PVAG, the enrichment ratio is no more than 0.25. In the case of NVAT it was no more than 0.25.

On to TVAT, for which the enrichment ratio turned out to be 16.8. In the case of FVAT, the enrichment ratio was no more than 0.25. With NVAN the figure was no more than 0.25; with TVAG, 17.8; with TVAN, 16.9. In the case of NVAG, the enrichment ratio is no more than 0.25. As for RYVN, the enrichment ratio is no more than 0.25. Turning to RYKH, the enrichment ratio was no more than 0.25. In the case of MFLN it was no more than 0.25; in that of RRDC, no more than 0.25; in that of MLNF, no more than 0.25.

As for PVMT, the enrichment ratio is no more than 0.25. In the case of TVMT it was 12.2; in that of SHAN, no more than 0.25.

Consider THAN, for which the enrichment ratio stood at 13.2. With FVAS the figure was no more than 0.25. Regarding NHAN, the enrichment ratio was no more than 0.25. Regarding TVAS, the enrichment ratio amounted to 14.3. KCMT: the enrichment ratio is no more than 0.25. Regarding NVAS, the enrichment ratio was no more than 0.25.

Take PEFN: the enrichment ratio was no more than 0.25.

Regarding PTTH, the enrichment ratio was 1.43. With DIRA the figure was no more than 0.25; with HQWG, no more than 0.25; with AKSS, 8.3. Regarding NGSS, the enrichment ratio is no more than 0.25. ADSS: the enrichment ratio is no more than 0.25. For AQSS, the enrichment ratio was determined as 11.7. In the case of ANSR, the enrichment ratio is no more than 0.25. Take AGSS: the enrichment ratio stood at 11.2. For AGSK, the enrichment ratio stood at 0.857. With ANSS the figure was 12.7; with AHSS, no more than 0.25; with LTKW, no more than 0.25. Regarding FSPG, the enrichment ratio is no more than 0.25. Consider VPLL, for which the enrichment ratio was no more than 0.25. As for NLEV, the enrichment ratio was no more than 0.25. With EVYR the figure was no more than 0.25; with QKGY, no more than 0.25; with FFYC, no more than 0.25.

For TGYC, the enrichment ratio is 13.2.

NGYC: the enrichment ratio was no more than 0.25.

Consider QTYC, for which the enrichment ratio stood at 0.887. With KAYC the figure was no more than 0.25; with YAYC, no more than 0.25; with RGYC, no more than 0.25. With QGYC the figure was 13.7; with TAYC, 11.3.

KTHY: the enrichment ratio was no more than 0.25. With GMIR, the enrichment ratio worked out at 1.56. Turning to TGTT, the enrichment ratio worked out at 11.2. In the case of NPLD it was no more than 0.25.

Take SLDR: the enrichment ratio was no more than 0.25. TAGG: the enrichment ratio was determined as 3.74. With VTSS, the enrichment ratio was no more than 0.25. YGPF: the enrichment ratio was no more than 0.25. Consider MAMI, for which the enrichment ratio was determined as 8.98. In the case of AGML, the enrichment ratio came to 16.1. Turning to ANML, the enrichment ratio turned out to be 13. For WIML, the enrichment ratio was no more than 0.25. As for NIML, the enrichment ratio amounted to 6.63. As for AEML, the enrichment ratio came out at 14.4. For the variant PNML, the enrichment ratio is no more than 0.25. With YWML the figure was no more than 0.25; with QEML, no more than 0.25. With APML, the enrichment ratio was no more than 0.25. As for TTML, the enrichment ratio was 28.8. In the case of NEML, the enrichment ratio was determined as 0.665. Turning to HMSC, the enrichment ratio was no more than 0.25. In the case of RRES it was no more than 0.25. In the case of YPTI it was no more than 0.25. In the case of IDRY it was no more than 0.25; in that of ADML, 21.8; in that of NHML, no more than 0.25. For ACIL, the enrichment ratio was determined as 10.3.

For FDML, the enrichment ratio was no more than 0.25. With AKML the figure was 9.72; with WQML, no more than 0.25. With THML the figure was 12.8; with AQML, 24.2.

In the case of SQML, the enrichment ratio came to 4.5.

For ACRL, the enrichment ratio was no more than 0.25. Consider YHML, for which the enrichment ratio was no more than 0.25. With ACML the figure was 17.8; with LQYI, no more than 0.25. In the case of LLQA, the enrichment ratio is no more than 0.25. With YWKI the figure was no more than 0.25; with RIIT, no more than 0.25. With VAHN the figure was no more than 0.25. For PEIM, the enrichment ratio was no more than 0.25.

For the variant VACQ, the enrichment ratio was no more than 0.25.

As for AWDP, the enrichment ratio was no more than 0.25. With AYET the figure was no more than 0.25; with GVGM, no more than 0.25.

Take RTSP: the enrichment ratio is no more than 0.25. With PEMC the figure was no more than 0.25; with IARY, no more than 0.25. AAML: the enrichment ratio came out at 14.7. Consider NQML, for which the enrichment ratio is no more than 0.25. Turning to YAML, the enrichment ratio was 8.51. In the case of TQML it was 22.5; in that of VHML, no more than 0.25; in that of AHML, 4.34. In the case of KKML it was no more than 0.25.

With AYML, the enrichment ratio is no more than 0.25.

Take AIML: the enrichment ratio was 21.2. Take EQML: the enrichment ratio was no more than 0.25. In the case of IAML it was 4.62; in that of ATML, 11.3; in that of NGCN, no more than 0.25.

For the variant YSQW, the enrichment ratio was no more than 0.25.

With TCLD, the enrichment ratio is no more than 0.25. With PESS the figure was no more than 0.25; with GAAM, no more than 0.25.

For the variant GICM, the enrichment ratio stood at 38.3. On to GEWM, for which the enrichment ratio was no more than 0.25. On to GNCM, for which the enrichment ratio was found to be 11.7. In the case of RICM it was no more than 0.25; in that of GACM, 12.2.

GACK: the enrichment ratio is no more than 0.25.

Take GECK: the enrichment ratio is no more than 0.25. With GICK the figure was 9.7; with GGCM, 9.15; with GTCM, 5.28. In the case of GECM it was 15.3.
